A short description of test [1]: Tanguay_ZF_120hpf_MORT: Oregon State University Tanguay Lab 120 Hour Post-fertilization zebrafish Assay for Mortality (AID 2284399). A digest of the protocol:
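Mortality, recorded present/absent via brightfield imaging at 24 and 120 hpf, in 5D zebrafish embryos exposed statically from 6 hpf after pronase chorion removal. Exposure at 28C, 0.64% DMSO vehicle, DMSO baseline.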

Test [2] can be described thus: Tanguay_ZF_120hpf_EDEM: Oregon State University Tanguay Lab 120 Hour Post-fertilization zebrafish Assay for Edema Malformation (AID 2284400). A digest of the protocol:
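Edema recorded as a binary endpoint under brightfield at 120 hpf, excluding embryos that died. Exposure was static, sealed, 28C, from 6 hpf in dechorionated wild-type larvae, final DMSO 0.64%, DMSO as baseline.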

Test [3] in a line: Tanguay_ZF_120hpf_TCHR: Oregon State University Tanguay Lab 120 Hour Post-fertilization zebrafish Assay for Touch Responsive (AID 2284403). The gist of the method: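 Binary touch-response calls are made at 120 hpf in 5D wild-type zebrafish larvae. These larvae were dechorionated with pronase and exposed singly from 6 hpf in sealed, dark plates at 28 °C with 0.64% DMSO final; dead embryos are excluded.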

Test [4] in a line: Tanguay_ZF_120hpf_ANY: Oregon State University Tanguay Lab 120 Hour Post-fertilization zebrafish Assay for Any Mortality and Malformation (AID 2284404). A digest of the protocol:
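Dechorionated Tropical 5D wild-type embryos, one per well from 6 hpf, static exposure in sealed, dark plates at 28C until 120 hpf, 0.64% DMSO final. Brightfield scoring of mortality and malformations as binary presence/absence, pooling 13 morphology endpoints.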

Test [5] can be described thus: CCTE_Padilla_ZF_Score.Craniofacial: CCTE's 144 Hour Post-fertilization zebrafish Assay Score for Craniofacial Malformation, Padilla Lab (AID 2284405). A digest of the protocol:
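Craniofacial defects were scored at 6 dpf by two blinded observers using stereomicroscopy. Exposure of wild-type embryos began at 6–8 hpf in sealed wells of 10% Hanks' solution at 26C, with chemical removed by rinsing at 5 dpf.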

The nature of test [6]: CCTE_Padilla_ZF_Score.Edema: CCTE's 144 Hour Post-fertilization zebrafish Assay Score for Edema Malformation, Padilla Lab (AID 2284406). The gist of the method: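 Edema scored at 6 dpf by two blinded observers under a stereo microscope, in single outbred wild-type larvae exposed from 6-8 hpf in sealed wells (Hanks', 26C, 14:10 h light) and chemical-free after a 5 dpf rinse.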

Test [7] is described as follows: CCTE_Padilla_ZF_Score.Spine: CCTE's 144 Hour Post-fertilization zebrafish Assay Score for Spine Malformation, Padilla Lab (AID 2284407). A digest of the protocol: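 Spine malformation scored at 6 dpf by two independent blinded observers under stereomicroscope, after static sealed exposure from 6–8 hpf at 26C in Hanks' solution with rinse on 5 dpf. Positive-direction fit against DMSO control.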

Test [8] is described as follows: CCTE_Padilla_ZF_Score.Swim_bladder: CCTE's 144 Hour Post-fertilization zebrafish Assay Score for Swim Bladder Malformation, Padilla Lab (AID 2284408). The gist of the method:
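Swim bladder inflation scored at 6 dpf by two blinded observers under a stereo microscope. Exposure ran from 6–8 hpf in sealed wells of 10% Hanks' at 26C, with rinsing at 5 dpf; DMSO served as baseline.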

Test [9] is described as follows: CCTE_Padilla_ZF_Score.Position: CCTE's 144 Hour Post-fertilization zebrafish Assay Score for Position, Padilla Lab (AID 2284409). A digest of the protocol: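 Wild-type zebrafish embryos (with chorions) exposed singly from 6–8 hpf in sealed wells of Hanks' solution at 26C, rinsed at 5 dpf. At 6 dpf, blinded assessors scored abnormal water-column position by brightfield stereomicroscopy, relative to DMSO.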

Test [10] in a line: Tanguay_ZF_120hpf_BRN: Oregon State University Tanguay Lab 120 Hour Post-fertilization zebrafish Assay for Brain Region Malformation (AID 2284402). A digest of the protocol:
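Binary brightfield scoring of brain malformation at 120 hpf in 5D wild-type larvae, chorion removed with pronase at 4 hpf. Static exposure began at 6 hpf, 28C, sealed plates, DMSO 0.64% (vol/vol) as vehicle baseline.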

Calls of active or inactive are those of the source. How the source made its calls: active means hit-call score of the fitted dose curve at least 0.9, where 1 is the maximum; inactive means score below 0.9.

Broadly, the AC50 is the concentration at which the activity in the assay is half-maximal.

As for `C=CC(=O)OCC(F)(F)C(F)(F)C(F)(F)C(F)(F)COC(=O)C=C`, the concentration at half-maximal activity (AC50) in test [1] is 17.5 µM (active); in [4], 14.2 µM (active); in [6], 4.88 µM (active); in [8], 4.37 µM (active). Also, the call in test [2], in test [3], in test [5], in [7] and in test [9] was inactive.
For `FC(F)(F)C(F)(F)C(F)(F)CI`, the outcome in test [1], in test [2], in test [3], in [4], in [5] and in test [6] was inactive. The compound was classed as inactive in test [7], in test [8] and in test [9].
Turning to `O=S(=O)(OCCOC(F)(F)F)C(F)(F)F`, the compound was classed as inactive in test [1], in test [2], in test [10], in test [3], in test [4] and in [5]. Also, the compound was classed as inactive in test [6], in test [7], in test [8] and in test [9].
For the compound `C=CC(F)(F)C(F)(F)C(F)(F)C(F)(F)C(F)(F)C(F)(F)C(F)(F)C(F)(F)C=C`, the result in test [1], in [2] and in [3] was inactive. Further, in test [4], the half-maximal activity concentration (AC50) was 10.3 µM (active).
On to `C=C(C)C(=O)OCC(F)(F)C(F)(F)C(F)(F)F`, for which the compound was classed as inactive in test [1], in test [2], in test [3], in test [4], in test [5] and in test [6]. In addition, the result in [7], in test [8] and in [9] was inactive.
For the compound `O=C(O)C(F)(F)C(F)(F)C(F)(F)C(F)(F)C(F)(F)C(F)(F)C(F)(F)C(F)(F)C(F)(F)C(F)F`, the concentration at half-maximal activity (AC50) was 37 µM (active) in test [1], 28.8 µM (active) in test [4] and 14.9 µM (active) in test [6]. For the same compound, the compound was called inactive in test [2], in test [3], in test [5], in test [7], in [8] and in [9].
On to `FC(F)(F)C(F)(F)CNCC(F)(F)C(F)(F)F`, for which the call in test [1], in [2], in test [3], in test [4], in [5] and in [6] was inactive. Further, the result in [7] and in test [9] was inactive. Further, in test [8], the AC50 was 0.00275 µM (active).
On to `OCC(F)(F)C(F)(F)C(F)(F)F`, for which the compound was classed as inactive in [1], in test [2], in test [3], in test [4], in [5] and in test [6]. For the same compound, the compound was called inactive in [7], in [8] and in [9].
Take `C=C(C)C(=O)OCC(F)(F)C(F)(F)C(F)(F)C(F)(F)C(F)(F)C(F)(F)C(F)(F)F`: the compound was classed as inactive in test [1], in test [2], in test [10], in test [3], in [4] and in test [5]. Besides, the compound was classed as inactive in test [6], in test [7], in [8] and in [9].
Regarding `O=C(O)C(F)(OC(F)(F)C(F)(OC(F)(F)C(F)(OC(F)(F)C(F)(F)C(F)(F)F)C(F)(F)F)C(F)(F)F)C(F)(F)F` (stereo not drawn), the compound was called inactive in test [1], in test [2], in test [3], in [4], in test [5] and in test [6]. Further, the result in test [7], in test [8] and in [9] was inactive.
For the compound `O=C(O)C(F)(F)C(F)(F)C(F)(F)C(F)(F)C(F)(F)C(F)(F)C(F)(F)C(F)(F)Cl`, the compound was classed as inactive in test [1] and in [7]. In addition, the AC50 in [2] is 37.2 µM (active); in test [10] it was 47.7 µM (active); in test [3], 37.2 µM (active); in [4], 39.8 µM (active); in [5], 35.7 µM (active); in test [6], 36.6 µM (active). The half-maximal activity concentration (AC50) in test [8] was 9.95 µM (active); in [9], 70.4 µM (active).
In the case of `C=C(C)C(=O)OCCC(F)(F)C(F)(F)C(F)(F)C(F)(F)C(F)(C(F)(F)F)C(F)(F)F`, the result in test [1], in test [2], in test [3], in [4], in [5] and in test [6] was inactive. In addition, the compound was called inactive in [7], in [8] and in [9].
Regarding `CC(C)(C)C(=O)CC(=O)C(F)(F)C(F)(F)C(F)(F)F`, the result in test [1], in test [2], in test [3], in [4] and in test [7] was inactive. For the same compound, the AC50 is 30.3 µM (active) in [5], 27.5 µM (active) in [6], 27 µM (active) in test [8] and 29 µM (active) in [9].
Regarding `COC(=O)CCC(F)(F)C(F)(F)C(F)(F)C(F)(F)F`, the compound was called inactive in [1], in test [2], in [3] and in test [4].
As for `CCCCCCCCC(F)(F)C(F)(F)C(F)(F)C(F)(F)C(F)(F)C(F)(F)F`, the result in test [1], in test [2], in test [3], in [4], in [5] and in test [6] was inactive. Besides, the compound was called inactive in test [7], in [8] and in test [9].
With `FC(F)(F)C(F)(F)C(F)(F)C(F)(F)C(F)(F)C(F)(F)C(F)(F)I`, the compound was called inactive in test [1], in test [2], in test [3], in test [4], in test [5] and in test [7]. For the same compound, the result in test [9] was inactive. In addition, the AC50 in [6] was 10.2 µM (active); in test [8] it was 63.8 µM (active).
As for `FC1CC(F)(F)C(F)(F)C1(F)F` (stereo not drawn), the compound was called inactive in [1], in test [2], in [3] and in test [4].
Regarding `Cc1ccc(S(=O)(=O)OCC(F)(F)C(F)(F)C(F)(F)C(F)(F)C(F)(F)C(F)F)cc1`, the result in test [1], in test [2], in test [3], in test [4], in test [5] and in test [6] was inactive. Further, the outcome in test [7] and in test [9] was inactive. Also, in test [8], the AC50 is 9.81 µM (active).
As for `FC(F)(F)C(F)(F)C(F)(F)C(F)(F)C(F)(F)C(F)(F)CC1CO1` (stereo not drawn), the result in test [1], in test [2], in test [10], in [3], in [4] and in [5] was inactive. Moreover, the compound was classed as inactive in [6], in [7], in [8] and in test [9].
On to `O=C(O)C(F)(F)C(F)(F)C(F)(F)C(F)(F)F`, for which the call in test [1], in [2], in test [3], in test [4], in [5] and in test [6] was inactive. Also, the outcome in [7], in [8] and in test [9] was inactive.
In the case of `O=C(O)C(F)(F)C(F)(F)C(F)(F)C(F)(F)C(F)(F)C(F)(F)C(F)(F)C(F)(F)C(F)(F)C(F)(F)C(F)(F)C(F)(F)F`, the AC50 in test [1] was 7.47 µM (active); in [4] it was 26.3 µM (active). The outcome in [2], in [10], in [3], in [5], in [6] and in test [7] was inactive. Further, the result in test [8] and in [9] was inactive.
In the case of `O=P(O)(O)OCCC(F)(F)C(F)(F)C(F)(F)C(F)(F)C(F)(F)C(F)(F)F`, the AC50 in test [1] is 18.7 µM (active); in [4] it was 39.1 µM (active). Moreover, the call in test [2], in [10], in test [3], in test [5], in test [6] and in test [7] was inactive. The result in test [8] and in [9] was inactive.
On to `C=CC(=O)OCC(F)(F)C(F)(F)C(F)(F)C(F)(F)C(F)(F)C(F)(F)C(F)(F)F`, for which the outcome in test [1], in test [2], in [10], in test [3], in [4] and in test [5] was inactive. The outcome in test [6], in [7], in test [8] and in test [9] was inactive.
Take `O=C(CC(=O)C(F)(F)C(F)(F)F)C(F)(F)F`: the result in [1], in test [2], in test [3], in test [5], in test [6] and in test [7] was inactive. Also, the compound was called inactive in [8] and in test [9]. The AC50 in [4] was 0.0499 µM (active).
Take `O=C(O)C(F)(OC(F)(F)C(F)(OC(F)(F)C(F)(F)C(F)(F)F)C(F)(F)F)C(F)(F)F` (stereo not drawn): the outcome in test [1], in [2], in [10], in [3], in test [4] and in test [5] was inactive. Moreover, the call in test [6], in [7], in test [8] and in test [9] was inactive.
